# Source: PubChem BioAssay
# Inconclusive results are not listed. Calls of active or inactive are those of the source. Unless noted, cut-off not given; nearly all actives show AC50 up to about 26 µM.
# What was measured:
# [1] = growth inhibition of DIPG glioma cells, dose response, cell-based, SU-DIPG-XVII, MIPE5.0, CellTiter-Glo, qHTS (AID 1347060); settings: SU-DIPG-XVII viability, CellTiter-Glo ATP luminescence;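 on AC50: cells exposed to compound for 48 hours before viability readout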
# [2] = growth inhibition of DIPG glioma cells, dose response, cell-based, SU-DIPG-XIII, MIPE5.0, CellTiter-Glo, qHTS (AID 1347064; cut-off not given, nearly all actives have AC50 up to about 23 µM;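 on AC50: cells exposed to compound for 48 hours before the viability read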); settings: SU-DIPG-XIII viability, CellTiter-Glo ATP luminescence
# [3] = viability loss in pontine glioma line – cell-based, SU-DIPG-XXV, MIPE5.0, CellTiter-Glo, qHTS, dose response (AID 1347065); settings: CellTiter-Glo ATP luminescence;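 further: cells exposed to compound for 48 hours before ATP readout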
# [4] = JHH-DIPG-1 glioma cell viability, MIPE5.0 library, CellTiter-Glo luminescence, qHTS (AID 1347067); settings: JHH-DIPG-1 glioma viability, CellTiter-Glo ATP luminescence;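 further: cells exposed to compound for 48 hours before readout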
# [5] = SU-DIPG-XXV glioma cell viability, MIPE5.0 library, qHTS (AID 1347068; cut-off not given, nearly all actives have IC50 up to about 30 µM;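 on IC50: cells exposed to compound for 48 hours before viability readout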)
# [6] = sensitizers of A549 cells to miR-34 induction, primary screen, imaging, A549 dox-inducible miR-34, nuclei and caspase counts (AID 1347080;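 active means compounds whose cell count with miR-34 switched on is under 0.7 times the count with it off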); settings: A549 miR-34 inducible, Hoechst nuclei count, 48 h
# [7] = survival rescue of mitochondrial mutant cells in low glucose, primary screen, MELAS cybrids, Rieske KO mouse fibroblasts, CellTiter-Glo (AID 1508586;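 active means mean z-score across replicates of 1.96 or higher in either the MELAS or the Rieske mutant cell line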;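 further: z relative to plate mean and SD of compound and empty wells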)
# [8] = stronger effect = lower value, cell number ratio, induced over uninduced
# [9] = measured here: relative caspase fold change +Dox/-Dox
# [10] = measured here: total cells with miR-34 induction, stronger effect = lower value
# [11] = measured here: total cells without miR-34 induction
# [12] = MELAS cybrid survival, CellTiter-Glo 48 h, stronger effect = higher value
# [13] = Rieske KO mouse fibroblast survival, CellTiter-Glo 72 h
smiles,measurement,setting,value
COc1cccc(-c2cc(F)ccc2C2Cc3nc(N)nc(C)c3C(=O)N2)n1 (stereo not drawn),AC50,[1],0.0295 µM (active)
same,AC50,[2],0.0417 µM (active)
same,AC50,[3],0.0295 µM (active)
same,AC50,[4],0.0372 µM (active)
same,IC50,[5],0.0742 µM (active)
same,fold change,[6]; [8],0.968 (inactive)
same,fold change,[6]; [9],0.335
same,cell count,[6]; [10],2200
same,cell count,[6]; [11],2270
same,z-score,[7]; [12],2.51 (active)
same,z-score,[7]; [13],-1.33
CN(CCOc1ccc(C[C@H](Nc2ccccc2C(=O)c2ccccc2)C(=O)O)cc1)c1ccccn1,outcome,[1],inactive
same,outcome,[2],inactive
same,outcome,[3],inactive
same,outcome,[4],inactive
same,outcome,[5],inactive
C=CC(=O)Nc1cccc(Nc2nc(Nc3ccc(N4CCN(C(C)=O)CC4)cc3OC)ncc2C(F)(F)F)c1,AC50,[1],1.48 µM (active)
same,AC50,[2],1.66 µM (active)
same,AC50,[3],0.742 µM (active)
same,AC50,[4],1.86 µM (active)
same,IC50,[5],1.32 µM (active)
same,fold change,[6]; [8],0.925 (inactive)
same,fold change,[6]; [9],0.348
same,cell count,[6]; [10],2040
same,cell count,[6]; [11],2210
same,z-score,[7]; [12],-0.595 (inactive)
same,z-score,[7]; [13],1.83
C=CCNC1=C2CC(C)CC(OC)C(O)C(C)/C=C(\C)C(OC(N)=O)C(OC)/C=C/C=C(\C)C(=O)NC(=CC1=O)C2=O (stereo not drawn),AC50,[1],0.59 µM (active)
same,AC50,[2],1.66 µM (active)
same,AC50,[3],4.68 µM (active)
same,AC50,[4],0.525 µM (active)
same,IC50,[5],3.72 µM (active)
Cc1nc(-c2cn3c(n2)-c2ccc(-c4cnn(C(C)(C)C(N)=O)c4)cc2OCC3)n(C(C)C)n1,AC50,[1],0.525 µM (active)
same,AC50,[2],0.295 µM (active)
same,AC50,[3],0.105 µM (active)
same,IC50,[5],1.66 µM (active)
COc1cc(/C=C(\C#N)C(=O)Nc2nnc(C(F)(F)F)s2)ccc1OCc1ccc(C(F)(F)F)cc1C(F)(F)F,AC50,[1],5.25 µM (active)
same,AC50,[2],4.17 µM (active)
same,AC50,[3],3.72 µM (active)
same,AC50,[4],14.8 µM (active)
same,fold change,[6]; [8],0.986 (inactive)
same,fold change,[6]; [9],0.417
same,cell count,[6]; [10],1620
same,cell count,[6]; [11],1640
COc1ncc(-c2ccc3c(Nc4cc(Oc5cc(F)cc(F)c5)cc(C(=O)O)c4)c(S(=O)(=O)NC4CC4)cnc3c2)c(OC)n1,outcome,[1],inactive
same,outcome,[2],inactive
same,outcome,[3],inactive
same,outcome,[5],inactive
CN1CCN(c2ccc(-c3cccc(CN4CCOCC4)c3)cc2NC(=O)c2c[nH]c(=O)cc2C(F)(F)F)CC1,outcome,[1],inactive
same,outcome,[2],inactive
same,outcome,[3],inactive
same,outcome,[5],inactive
C/C(=N\NC(=O)c1cccc(S(=O)(=O)N2CCOCC2)c1)c1cc(Cl)ccc1O,AC50,[1],18.6 µM (active)
same,AC50,[2],9.34 µM (active)
same,AC50,[3],16.6 µM (active)
same,outcome,[5],inactive
COc1ccc([C@@H](O)[C@@H](C)Oc2ccc([C@H]3O[C@H](c4ccc(O[C@H](C)[C@H](O)c5ccc(OC)c(OC)c5)c(OC)c4)[C@H](C)[C@H]3C)cc2OC)cc1OC,AC50,[1],20.9 µM (active)
same,AC50,[2],5.9 µM (active)
same,AC50,[3],10.5 µM (active)
same,IC50,[5],11.8 µM (active)
Cc1ccc(-n2nc(C(C)(C)C)cc2NC(=O)NCc2cc(F)ccc2Oc2ccc3c(cnn3CCO)c2)cc1,AC50,[1],10.5 µM (active)
same,AC50,[2],6.61 µM (active)
same,AC50,[3],5.25 µM (active)
same,IC50,[5],18.6 µM (active)
O=C(NOCC(O)CO)c1ccc(F)c(F)c1Nc1ccc(I)cc1F (stereo not drawn),AC50,[1],0.417 µM (active)
same,AC50,[2],0.525 µM (active)
same,AC50,[3],0.934 µM (active)
same,AC50,[4],0.166 µM (active)
same,fold change,[6]; [8],1.1 (inactive)
same,fold change,[6]; [9],0.559
same,cell count,[6]; [10],2790
same,cell count,[6]; [11],2520
same,z-score,[7]; [12],-0.718 (inactive)
same,z-score,[7]; [13],-0.702
COc1cc2c(cc1OC(C)C)[C@H](c1ccc(Cl)cc1)N(c1ccc(N(C)CC3CCC(N4CCN(C)C(=O)C4)CC3)cc1)C(=O)C2 (stereo partly drawn),AC50,[1],26.3 µM (active)
same,AC50,[2],20.9 µM (active)
same,AC50,[3],26.3 µM (active)
same,IC50,[5],29.5 µM (active)
